This passage reports Potency results from PubChem BioAssay (Tox21).

“And” between values parts separate entries of the source, which are not always exact repeats. Equal values may be shown once. Results filed as inconclusive are left out. The source made the active and inactive calls. Unless noted, calls come from the whole dose curve.

Assay [1] in a line: Nuclear factor erythroid 2-related factor 2/antioxidant responsive element (Nrf2/ARE) small molecule agonists: qHTS cell viability counter screen in human keratinocytes (AID 1919968; active = well fitted curve in the direction sought with a large enough effect in the repeat runs; an effect the other way counts as inactive or inconclusive; note: nearly all actives have a fitted effect of over 55% in size). The method in brief:
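KeratinoSens cells (HaCaT keratinocytes stably carrying an ARE-luciferase reporter) were seeded at 1,500 cells/well and rested 5 h at 37 C/5% CO2. They were then exposed to compounds in DMSO for 23 h. Viability was read by CellTiter-Fluor fluorescence after 1 h.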
A general note: Quantitative high-throughput screening tests each substance at several concentrations.

Assay [2] can be described thus: Nuclear factor erythroid 2-related factor 2/antioxidant responsive element (Nrf2/ARE) small molecule agonists: luciferase reporter gene qHTS assay in human keratinocytes (AID 1919969; note: nearly all actives have a fitted effect of over 35% in size; note: potency is the fitted concentration of half-maximal effect). (In general: In a reporter assay the amount or activity of a reporter protein is the signal.)
Assay [3] deals with KiSS-1 receptor (Homo sapiens) (UniProt Q969F8). The assay can be described thus: Human kisspeptin (KISS1R) small molecule agonists, calcium flux assay in KISS1R-HEK293 cells (AID 1920064; active = well fitted curve in the direction sought with a large enough effect in the repeat runs; an effect the other way counts as inactive or inconclusive). An outline of the steps: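 HEK293 cells stably expressing human KISS1R were plated 18 h at 37 °C, loaded with calcium dye for 1 h at 37 °C, then given compound by pin tool. Fluorescence (Ex/Em 480/540) was read kinetically for 3 min.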
Chain of KiSS-1 receptor (Homo sapiens) (Q969F8 whole entry, looked up): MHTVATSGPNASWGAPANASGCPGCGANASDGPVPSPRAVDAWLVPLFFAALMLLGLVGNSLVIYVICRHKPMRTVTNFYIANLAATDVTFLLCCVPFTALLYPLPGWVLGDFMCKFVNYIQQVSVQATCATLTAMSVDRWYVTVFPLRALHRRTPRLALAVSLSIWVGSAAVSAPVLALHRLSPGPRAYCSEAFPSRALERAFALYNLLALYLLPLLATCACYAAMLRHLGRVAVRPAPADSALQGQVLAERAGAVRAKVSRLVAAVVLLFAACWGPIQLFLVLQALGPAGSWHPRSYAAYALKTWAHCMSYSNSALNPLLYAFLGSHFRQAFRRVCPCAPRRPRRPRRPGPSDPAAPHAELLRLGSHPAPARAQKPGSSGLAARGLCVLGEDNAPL
In general terms: A change in cytosolic calcium serves as a functional read-out for many receptors and channels.

The nature of assay [4]: G protein-coupled receptor (GPCR) small molecule agonists, calcium flux assay: HEK293 wild type cell line counter screen (AID 1920065). An outline of the steps:
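Cells were plated and cultured 18 h at 37 C/5% CO2, then loaded with calcium dye for 1 h at 37 C. Compounds in DMSO were pin-transferred in agonist mode, and fluorescence (Ex/Em 480/540) was read kinetically for 3 min at 1 s intervals.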

Assay [5] can be described thus: p53 small molecule agonists, cell-based qHTS assay with human liver microsomes (AID 1963577). The method in brief:
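p53RE-bla cells, 4,000/well, compound added after 5 h, with human liver microsomes 0.5 mg/mL and NADPH 0.5 mg/mL final; 16 h at 37 C, then LiveBLAzer 2 h RT, fluorescence.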

Assay [6] in a line: p53 small molecule agonists, cell-based qHTS assay with rat liver microsomes (AID 1963578). The method in brief:
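p53RE-bla cells, 4,000/well, pre-incubated 5 h, then given compounds plus rat liver microsomes (0.5 mg/mL final) and NADPH (0.5 mg/mL final). Incubation 16 h at 37 C; beta-lactamase reporter read by LiveBLAzer fluorescence after 2 h at room temperature.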

Assay [7] can be described thus: p53 small molecule agonists, cell-based qHTS assay with human liver microsomes: qHTS cell viability counter screen (AID 1963579). Note: nearly all actives have a fitted effect of over 45% in size. The method in brief:
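p53RE-bla cells, 4,000/well, dosed 5 hours after plating, with human liver microsomes (0.5 mg/mL final) plus NADPH (0.5 mg/mL final), 16 hours at 37 C. Viability read as CellTiter-Glo luminescence after 30 min at room temperature.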

Assay [8] in a line: p53 small molecule agonists, cell-based qHTS assay with rat liver microsomes: qHTS cell viability counter screen (AID 1963580). Note: nearly all actives have a fitted effect of over 45% in size. The method in brief:
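p53RE-bla HCT-116 cells were exposed 16 h at 37 C to compounds with rat liver microsomes (0.5 mg/mL) and NADPH (0.5 mg/mL). Viability was measured in the same wells as ATP content by CellTiter-Glo luminescence.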

A short description of assay [9]: p53 small molecule agonists, cell-based qHTS assay: qHTS cell viability counter screen (AID 1963581). Note: nearly all actives have a fitted effect of over 45% in size. The method in brief: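 p53RE-bla HCT-116 cells were exposed to compounds for 16 h at 37 C; after the beta-lactamase FRET read in the same wells, CellTiter-Glo was added and luminescence (intracellular ATP) read after 30 min at room temperature.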
The nature of assay [10]: p53 small molecule agonists, cell-based qHTS assay (AID 1963582; active = well fitted activation curve with a large enough effect in the signal ratio in the repeat runs, not every such curve was filed as active; the % refers to the signal ratio). An outline of the steps:
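p53RE-bla beta-lactamase reporter cells rested 5 h at 37 C/5% CO2, then received compounds in DMSO by pin transfer and were incubated 16 h at 37 C. LiveBLAzer B/G FRET substrate was loaded for 2 h at room temperature before fluorescence reading.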

Assay [11] has as its target 5-hydroxytryptamine receptor 2A (Homo sapiens) (UniProt P28223). Description: 5-hydroxytryptamine receptor 2A (HTR2A) small molecule antagonists, cell-based qHTS assay (AID 1963586). Note: nearly all actives have a fitted effect of over 45% in size. The method in brief: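 Antagonist-mode intracellular calcium assay: DOI (4 nM) added after 5 min compound pre-incubation at room temperature to dye-loaded HTR2A-CHO cells. Fluorescence followed for 3 min, sampled every second.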

For assay [12] the target is unchanged. The assay can be described thus: 5-hydroxytryptamine receptor 2A (HTR2A) small molecule agonists, cell-based qHTS assay (AID 1963587). Note: nearly all actives have a fitted effect of over 30% in size. An outline of the steps: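 CHO cells stably expressing human HTR2A, plated 18 h, loaded with calcium dye 1 h at 37 C. Agonist mode: compounds added and intracellular calcium fluorescence recorded kinetically for 2 min at 1 sec intervals.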

Assay [13] concerns the target Muscarinic acetylcholine receptor M1 (Homo sapiens) (UniProt P11229). The assay can be described thus: Cholinergic receptor muscarinic 1 (CHRM1) small molecule antagonists, cell-based qHTS assay (AID 1963588). Note: nearly all actives have a fitted effect of over 40% in size. The method in brief: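 CHRM1-CHO calcium-flux assay, antagonist mode. Cells were seeded 18 h, dye-loaded 1 h at 37 C and given compound for 5 min at RT, then acetylcholine was added at 50nM. FDSS fluorescence was read 3 min; 15 concentrations, three runs.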

The target is the same in assay [14]. Description: Cholinergic receptor muscarinic 1 (CHRM1) small molecule agonists, cell-based qHTS assay (AID 1963589). Note: nearly all actives have a fitted effect of over 35% in size. The method in brief:
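CHO cells stably expressing human CHRM1, seeded 18 h at 37 C/5% CO2, dye-loaded 1 h at 37 C, then given compound in agonist mode; intracellular calcium fluorescence read kinetically at 1 s intervals. Fifteen concentrations, three independent runs.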

The nature of assay [15]: cAMP Responsive Elements (CRE) small molecule agonists, cell-based qHTS assay (AID 1963590). An outline of the steps: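 CRE-bla HEK 293T cells in DMEM with 10% dialyzed FBS, NEAA, pyruvate and 25 mM HEPES were plated 18 h at 37 C/5% CO2, then exposed to compounds in DMSO for 3 h before LiveBLAzer B/G FRET substrate addition.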
Assay [16] can be described thus: cAMP Responsive Elements (CRE) small molecule antagonists, cell-based qHTS assay (AID 1963591; active = well fitted inhibition curve with a large enough effect in the signal ratio in the repeat runs, not every such curve was filed as active; the % refers to the signal ratio). The method in brief:
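CRE-bla HEK293T cells were plated 18 h at 37 °C/5% CO2, pinned with compound in DMSO, then stimulated with NKH477 at 0.25 uM final for 3 h. LiveBLAzer B/G FRET substrate was added and plates incubated 2 h at room temperature.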

Assay [17] addresses Beta-2 adrenergic receptor (Homo sapiens) (UniProt P07550). Description: Adrenergic beta2 receptor (ADRB2) small molecule antagonists, cell-based qHTS assay (AID 1963592). Note: series mostly up to about 92 µM; nearly all actives have a fitted effect of over 50% in size. The method in brief:
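Cells (CHO, stable ADRB2 overexpression) incubated 18-20hr at 37C; compounds added from DMSO; agonist mix (1nM isoproterenol, 100uM IBMX, 25uM Ro-20-1724) added; 0.5hr RT; d2-cAMP and anti-cAMP-cryptate added; 1hr RT; 665/615 nm read.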

The target in assay [18] is D(2) dopamine receptor (Homo sapiens) (UniProt P14416). Description: Dopamine D2 receptor (DRD2) small molecule agonists, cell-based qHTS assay (AID 1963594). Note: nearly all actives have a fitted effect of over 35% in size. An outline of the steps:
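HEK293 cells stably expressing human DRD2, pre-treated with PDE inhibitor Ro20-1724 (0.1 mM final) and compound 10 min at room temperature, then stimulated with NKH477 (200nM […]) for 30 min. cAMP read by HTRF (665/620 nm).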

The target is the same in assay [19]. The assay can be described thus: Dopamine D2 receptor (DRD2) small molecule antagonists, cell-based qHTS assay (AID 1963595; active = well fitted inhibition curve with a large enough effect in the signal ratio in the repeat runs, with a control signal flat; the % refers to the signal ratio). The method in brief: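 Human DRD2 antagonist qHTS measuring cAMP by HTRF. The cells are exposed to compound for 10 min, then to NKH477 (200 nM) and quinpirole (12 nM) for 30 min at RT, with Ro20-1724 (0.1 mM) present throughout.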
Assay [20] deals with Beta-2 adrenergic receptor (Homo sapiens) (UniProt P07550). Description: Adrenergic beta2 receptor (ADRB2) small molecule agonists, cell-based qHTS assay (AID 1963593).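 Note: CHO cells stably overexpressing human ADRB2.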 An outline of the steps:
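CHO cells stably over-expressing ADRB2 were plated overnight at 37C, then dosed with compounds plus a stimulation mix containing 100uM IBMX and 25uM Ro-20-1724 for 0.5hr at room temperature. cAMP was measured by HTRF competition, 1hr.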

Chain of Beta-2 adrenergic receptor (Homo sapiens) (P07550 whole entry, looked up): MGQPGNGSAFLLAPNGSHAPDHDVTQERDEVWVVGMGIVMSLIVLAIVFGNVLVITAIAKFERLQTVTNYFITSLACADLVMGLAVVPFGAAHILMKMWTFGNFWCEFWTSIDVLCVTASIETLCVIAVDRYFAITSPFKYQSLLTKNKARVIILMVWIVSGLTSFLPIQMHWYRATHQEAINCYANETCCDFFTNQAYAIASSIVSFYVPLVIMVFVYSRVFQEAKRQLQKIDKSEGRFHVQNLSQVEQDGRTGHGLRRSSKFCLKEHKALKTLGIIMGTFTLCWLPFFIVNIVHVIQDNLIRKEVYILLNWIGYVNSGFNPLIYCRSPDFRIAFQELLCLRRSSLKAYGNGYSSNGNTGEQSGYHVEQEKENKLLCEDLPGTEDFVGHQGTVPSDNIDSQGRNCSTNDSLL
Chain of Muscarinic acetylcholine receptor M1 (Homo sapiens) (P11229 whole entry, looked up): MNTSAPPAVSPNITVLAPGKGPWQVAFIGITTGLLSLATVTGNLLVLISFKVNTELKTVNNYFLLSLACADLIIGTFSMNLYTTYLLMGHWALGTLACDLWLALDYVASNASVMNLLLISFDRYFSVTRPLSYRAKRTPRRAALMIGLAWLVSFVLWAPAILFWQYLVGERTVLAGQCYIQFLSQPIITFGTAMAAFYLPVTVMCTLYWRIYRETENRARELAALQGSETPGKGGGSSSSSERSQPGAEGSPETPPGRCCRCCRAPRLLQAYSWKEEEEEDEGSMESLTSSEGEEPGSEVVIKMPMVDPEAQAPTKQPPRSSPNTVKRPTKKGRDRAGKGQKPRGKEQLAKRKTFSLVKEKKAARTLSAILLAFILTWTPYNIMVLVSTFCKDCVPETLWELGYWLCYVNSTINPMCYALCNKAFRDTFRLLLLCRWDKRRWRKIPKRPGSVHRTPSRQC
Chain of D(2) dopamine receptor (Homo sapiens) (P14416 whole entry, looked up): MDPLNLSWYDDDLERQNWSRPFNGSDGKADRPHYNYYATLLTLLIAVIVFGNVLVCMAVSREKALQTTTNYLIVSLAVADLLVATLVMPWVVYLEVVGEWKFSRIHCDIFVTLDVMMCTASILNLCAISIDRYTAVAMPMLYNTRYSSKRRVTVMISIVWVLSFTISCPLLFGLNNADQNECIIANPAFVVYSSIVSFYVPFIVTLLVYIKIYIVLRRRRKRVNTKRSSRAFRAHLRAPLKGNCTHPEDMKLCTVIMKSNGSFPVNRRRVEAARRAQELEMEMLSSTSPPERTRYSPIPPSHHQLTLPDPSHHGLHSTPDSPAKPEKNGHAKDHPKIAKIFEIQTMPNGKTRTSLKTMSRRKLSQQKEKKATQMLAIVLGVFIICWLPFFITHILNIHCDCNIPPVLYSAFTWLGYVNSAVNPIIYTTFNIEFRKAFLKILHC
Chain of 5-hydroxytryptamine receptor 2A (Homo sapiens) (P28223 whole entry, looked up): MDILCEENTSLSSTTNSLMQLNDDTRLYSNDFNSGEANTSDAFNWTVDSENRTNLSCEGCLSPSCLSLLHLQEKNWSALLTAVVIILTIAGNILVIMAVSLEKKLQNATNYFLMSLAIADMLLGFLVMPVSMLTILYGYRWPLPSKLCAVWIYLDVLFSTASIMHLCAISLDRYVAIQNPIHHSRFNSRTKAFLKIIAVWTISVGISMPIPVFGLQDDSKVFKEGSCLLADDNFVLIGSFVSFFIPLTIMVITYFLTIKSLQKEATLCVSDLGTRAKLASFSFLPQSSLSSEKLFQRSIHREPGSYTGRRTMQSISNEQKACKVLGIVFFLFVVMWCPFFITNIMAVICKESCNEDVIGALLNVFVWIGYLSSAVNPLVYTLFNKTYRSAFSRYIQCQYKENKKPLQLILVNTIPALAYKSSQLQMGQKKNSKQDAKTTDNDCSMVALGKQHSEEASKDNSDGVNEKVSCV

With `CCNc1ccccc1`, the Potency result in assay [1], in assay [2], in assay [3], in assay [4], in assay [5] and in [6] was “inactive” in each case. Besides, the Potency entry in assay [7], in assay [8], in [9], in [10], in assay [11] and in assay [12] was “inactive” throughout. Further, the Potency entry in assay [13], in [14], in assay [15], in assay [16], in assay [17] and in [18] was “inactive” in each case. Further, the Potency entry in [19] is “inactive”.

`CN(C)CCN(Cc1cccs1)c1ccccn1`: the Potency result in [1], in assay [2], in assay [3], in assay [4], in [5] and in [6] was “inactive” in each case. Also, the Potency entry in [7], in [8], in [10], in assay [16], in [17] and in assay [20] was “inactive” each time. Besides, the Potency entry in assay [18] and in assay [19] was “inactive” each time.

With `C[C@H]1C[C@@H]2[C@H]([C@@H](O)C[C@@]3(C)[C@H]2CC[C@]3(O)C(=O)CO)[C@@]2(C)C=CC(=O)C=C12`, the Potency result in assay [1], in assay [2], in [3], in assay [4], in assay [5] and in assay [6] was “inactive” each time. Moreover, the Potency entry in assay [7], in [8], in assay [9], in [10], in assay [15] and in assay [17] was “inactive” each time. The Potency entry in assay [18] and in assay [19] was “inactive” each time.

As to `CCCCOCCO`, the Potency entry in assay [1], in [2], in assay [3], in assay [4], in [5] and in assay [6] was “inactive” throughout. The Potency entry in assay [7], in assay [8], in assay [9], in [10], in assay [11] and in assay [12] was “inactive” each time. Besides, the Potency result in assay [14], in assay [16], in assay [17], in assay [18] and in assay [19] was “inactive” each time.

For the compound `Cn1c(=O)c2[nH]cnc2n(C)c1=O`, the Potency entry in assay [1], in assay [2], in assay [3], in [4], in assay [5] and in assay [6] was “inactive” throughout. Also, the Potency entry in assay [7], in assay [8], in assay [9], in assay [10], in assay [15] and in assay [16] was “inactive” in each case. In addition, the Potency entry in assay [17], in [18] and in assay [19] was “inactive” each time.

For `C=CC(=O)OCCC(=O)O`, the Potency result in [1], in [2], in assay [3], in assay [4], in [6] and in assay [7] was “inactive” in each case. The Potency result in [8], in assay [9], in [10], in [11], in assay [13] and in assay [14] was “inactive” each time. The Potency entry in [15], in assay [16], in assay [17], in assay [20], in assay [18] and in [19] was “inactive” throughout.

On to `COc1cc([C@@H]2c3cc4c(cc3[C@H](O)[C@H]3COC(=O)[C@H]23)OCO4)cc(OC)c1OC`, for which the Potency entry in assay [1], in assay [3], in [4], in [5], in [6] and in assay [8] was “inactive” throughout. The Potency entry in assay [10], in assay [17], in assay [20], in assay [18] and in assay [19] was “inactive” each time. The Potency in assay [2] was 54.4 nM (active) and 53.1 nM (active).

On to `C=C(C)C(=O)OCCCCCCCCCCCC`, for which the Potency result in assay [1], in assay [2], in assay [3], in assay [4], in [5] and in assay [6] was “inactive” each time. Also, the Potency entry in assay [7], in [8], in assay [9], in assay [10], in assay [11] and in assay [12] was “inactive” throughout. Also, the Potency result in assay [13], in assay [14], in [15], in assay [16], in assay [17] and in assay [18] was “inactive” in each case. The Potency result in [19] is “inactive”.
